Measured values as given in PubChem BioAssay (Tox21).
A number with no mark means an inactive call. Records with an inconclusive call do not appear. Where a call stands in place of a potency, no number is given. Activity calls are given as the source filed them. Calls follow the shape of the dose curve; as a rule, active = well fitted curve in the direction sought with a large enough effect in the repeat runs; inconclusive = weak or mixed curves; inactive = no such curve, though single readings can be large; an effect the other way counts as inactive or inconclusive.

Key:
[1] = Human pregnane X receptor (PXR) small molecule agonists, qHTS cell viability counter screen (AID 1346977); also: nearly all actives have a fitted effect of over 50% in size
Summary of the method: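 PXR-Luc HepG2 cells (2,000/well, 5% charcoal-stripped FBS) preincubated 5 hr, then exposed to compounds 24 hr at 37 C. Viability read in the same wells by CellTiter-Fluor fluorescence, reagent added at 23 hr, 1 hr incubation.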

[2] = Caspase-3/7 induction in HepG2 cells by small molecules, qHTS assay (AID 1346978); also: nearly all actives have a fitted effect of over 15% in size
Summary of the method: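 Caspase-3/7 induction was measured by Caspase-Glo 3/7 luminescence (30 min, room temperature) after a 17 hr compound exposure of wild-type HepG2 cells seeded at 2,000 per well and pre-incubated 5 hr.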

[3] = Caspase-3/7 induction in CHO-K1 cells by small molecules, qHTS assay (AID 1346980); also: nearly all actives have a fitted effect of over 15% in size
Summary of the method: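 Luminescent Caspase-Glo 3/7 read (30min, room temperature) quantified apoptosis induction. Cells were wild-type CHO-K1, treated with compound for 17hr at 37 C and 5% CO2.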

[4] = Caspase-3/7 induction in HepG2 cells by small molecules, qHTS cell viability counter screen (AID 1346981); also: nearly all actives have a fitted effect of over 30% in size; also: potency is read from the fitted curve at half-maximal effect
Summary of the method: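 HepG2, WT, 2,000 cells/well; 5 hr pre-incubation 37 C/5% CO2; compound pin-transferred from DMSO; 16 hr exposure; CellTiter-Fluor, 1 hr; fluorescence read.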

[5] = target: Cytochrome P450 2D6 (Homo sapiens) (UniProt P10635); experiment: Cytochrome P450 Family 2 Subfamily D Member 6 (CYP2D6) small molecule antagonists: luciferase reporter qHTS assay (AID 1671196); also: nearly all actives have a fitted effect of over 50% in size; also: potency is read from the fitted curve at half-maximal effect
Summary of the method: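 Read-out is luminescence from luciferin formed by CYP2D6 turnover of a proluciferin substrate, recorded as relative luminescence units. Reactions ran 1 h at room temperature after NADPH regeneration solution was added.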

[6] = target: Cytochrome P450 2C19 (Homo sapiens) (UniProt P33261); experiment: Cytochrome P450 Family 2 Subfamily C Member 19 (CYP2C19) small molecule antagonists: luciferase reporter qHTS assay (AID 1671197); also: nearly all actives have a fitted effect of over 65% in size; also: potency is read from the fitted curve at half-maximal effect
Summary of the method: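 CYP2C19 P450-Glo, 1536-well qHTS. Cpd + enzyme/proluciferin substrate 10 min RT; + NADPH regen, 37C 1 h; stop with luciferin detection reagent, 20 min RT, luminescence (RLU). Pos ctrl ketoconazole.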

[7] = target: Cytochrome P450 2C9 (Homo sapiens) (UniProt P11712); experiment: Cytochrome P450 Family 2 Subfamily C Member 9 (CYP2C9) small molecule antagonists: luciferase reporter qHTS assay (AID 1671198); also: nearly all actives have a fitted effect of over 50% in size; also: potency is read from the fitted curve at half-maximal effect
Summary of the method: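 Enzyme-substrate mix preincubated with compound 10 min at room temperature; reaction started with NADPH regeneration solution, 1 h 37C. Luminescent luciferin product read after 20 min detection reagent.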

[8] = Caspase-3/7 induction in CHO-K1 cells by small molecules, qHTS cell viability counter screen (AID 1346979); also: nearly all actives have a fitted effect of over 35% in size
Summary of the method: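 Wild-type CHO-K1 cells (1,500/well) treated with compound after 5 h plating; after 16 h at 37C, viability read as CellTiter-Fluor fluorescence following 1 h reagent incubation, in the same wells as the caspase read.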

[9] = target: Nuclear receptor subfamily 1 group I member 2 (Homo sapiens) (UniProt O75469); experiment: Human pregnane X receptor (PXR) small molecule agonists, qHTS assay (AID 1346982); also: nearly all actives have a fitted effect of over 35% in size; also: potency is read from the fitted curve at half-maximal effect
Summary of the method: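 Luciferase signal from ONE-Glo (30 min, room temperature) measured activation of hPXR-driven CYP3A4 reporter expression in PXR-Luc HepG2 cells treated with compounds for 24 hr at 37 C.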

[10] = target: Cytochrome P450 1A2 (Homo sapiens) (UniProt P05177); experiment: Cytochrome P450 Family 1 Subfamily A Member 2 (CYP1A2) small molecule antagonists: luciferase reporter qHTS assay (AID 1671199); also: nearly all actives have a fitted effect of over 50% in size; also: potency is read from the fitted curve at half-maximal effect
Summary of the method: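 P450-Glo CYP1A2, 1536-well qHTS: enzyme/proluciferin substrate + cpd (DMSO), 10 min RT; NADPH regen, 1 h RT; detection reagent, 20 min; luminescence, RLU.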

[11] = target: Voltage-gated inwardly rectifying potassium channel KCNH2 (Homo sapiens) (UniProt Q12809); experiment: Human Ether-a-go-go-Related Gene (hERG) channel small molecule antagonists: fluorescence cell-based qHTS assay (AID 1671200)
Summary of the method: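 hERG-U2OS cells plated overnight at 37 C, loaded with FluxOR II dye 1 h at RT in dark; after 10 min, thallium stimulus added. Fluorescence (480/540 nm) read kinetically for 2 min at 1 s intervals.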

[12] = target: Cytochrome P450 3A4 (Homo sapiens) (UniProt P08684); experiment: Cytochrome P450 Family 3 Subfamily A Member 4 (CYP3A4) small molecule antagonists: luciferase reporter qHTS assay (AID 1671201); also: nearly all actives have a fitted effect of over 50% in size; also: potency is read from the fitted curve at half-maximal effect
Summary of the method: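 P450-Glo CYP3A4 luminescent assay: compounds preincubated 10 min at room temperature with enzyme and proluciferin substrate, NADPH regeneration added, 1 h room-temperature reaction, stopped with luciferin detection reagent; luminescence read after 20 min. Ketoconazole positive control.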

[13] = target: Nuclear receptor subfamily 1 group I member 2 (Rattus norvegicus) (UniProt Q9R1A7); experiment: Rat pregnane X receptor (rPXR) activation by small molecules, qHTS assay (AID 1346983); settings: rPXR luciferase reporter cells, One-Glo luminescence, 24 h; stronger effect = higher value; also: nearly all actives have a fitted effect of over 20% in size
Summary of the method: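 Luminescent readout (One-Glo luciferase, 30 min room temperature) followed 24 hr compound treatment at 37 C of rPXR cells plated 2,000 per well and preincubated 5hr; qHTS format with compounds delivered in DMSO.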

[14] = target: Nuclear receptor subfamily 1 group I member 2 (Homo sapiens) (UniProt O75469); experiment: CYP3A4 induction through human pregnane X receptor (PXR) by small molecules, qHTS assay (AID 1346984); also: nearly all actives have a fitted effect of over 40% in size
Summary of the method: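 Luminescence readout: luciferase signal after One-Glo (30 min, room temperature), following 3 h at 37C with 3uM final Luciferin-IPA P450 substrate. Cells were DPX-2 (HepG2, PXR/CYP3A4-luc co-transfected) dosed for 24 h.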

[15] = target: Nuclear receptor subfamily 1 group I member 2 (Homo sapiens) (UniProt O75469); experiment: Human pregnane X receptor (PXR) activation by small molecules, qHTS assay (AID 1346985); also: nearly all actives have a fitted effect of over 40% in size
Summary of the method: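 DPX-2 cells (HepG2 co-transfected with a PXR response element and a CYP3A4-promoter luciferase construct) were seeded at 2,000 per well, rested 5 hr at 37C, then exposed to DMSO-dissolved compounds for 24 hr. Activation was read as luciferase luminescence.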

Chain of Cytochrome P450 3A4 (Homo sapiens) (P08684 whole entry, looked up): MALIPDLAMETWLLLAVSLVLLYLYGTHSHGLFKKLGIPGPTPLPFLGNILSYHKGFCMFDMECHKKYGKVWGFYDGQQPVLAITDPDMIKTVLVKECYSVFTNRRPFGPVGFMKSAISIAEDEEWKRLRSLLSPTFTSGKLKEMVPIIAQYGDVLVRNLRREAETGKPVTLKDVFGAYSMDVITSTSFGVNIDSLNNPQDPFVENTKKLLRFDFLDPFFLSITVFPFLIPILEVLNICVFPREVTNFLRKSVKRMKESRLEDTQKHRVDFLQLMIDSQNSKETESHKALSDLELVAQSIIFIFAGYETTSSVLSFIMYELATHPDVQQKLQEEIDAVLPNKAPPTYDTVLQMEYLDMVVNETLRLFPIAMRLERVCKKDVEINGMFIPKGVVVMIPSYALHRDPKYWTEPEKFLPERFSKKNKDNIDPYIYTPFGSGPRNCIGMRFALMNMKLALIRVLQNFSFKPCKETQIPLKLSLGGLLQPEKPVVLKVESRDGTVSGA
Chain of Cytochrome P450 2C19 (Homo sapiens) (P33261 whole entry, looked up): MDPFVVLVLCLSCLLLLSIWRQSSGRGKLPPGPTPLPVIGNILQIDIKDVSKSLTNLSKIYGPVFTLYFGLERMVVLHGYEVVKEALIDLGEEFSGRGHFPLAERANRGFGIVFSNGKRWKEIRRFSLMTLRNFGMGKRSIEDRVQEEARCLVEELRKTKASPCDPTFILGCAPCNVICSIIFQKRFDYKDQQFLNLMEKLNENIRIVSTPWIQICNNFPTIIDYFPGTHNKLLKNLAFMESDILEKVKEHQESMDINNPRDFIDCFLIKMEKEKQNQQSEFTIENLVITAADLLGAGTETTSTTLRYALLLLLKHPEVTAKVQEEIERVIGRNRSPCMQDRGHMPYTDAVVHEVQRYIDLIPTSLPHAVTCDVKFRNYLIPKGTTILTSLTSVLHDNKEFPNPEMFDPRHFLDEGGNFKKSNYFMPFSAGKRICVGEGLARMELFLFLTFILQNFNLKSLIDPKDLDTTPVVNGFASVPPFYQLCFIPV
Chain of Voltage-gated inwardly rectifying potassium channel KCNH2 (Homo sapiens) (Q12809 whole entry, looked up): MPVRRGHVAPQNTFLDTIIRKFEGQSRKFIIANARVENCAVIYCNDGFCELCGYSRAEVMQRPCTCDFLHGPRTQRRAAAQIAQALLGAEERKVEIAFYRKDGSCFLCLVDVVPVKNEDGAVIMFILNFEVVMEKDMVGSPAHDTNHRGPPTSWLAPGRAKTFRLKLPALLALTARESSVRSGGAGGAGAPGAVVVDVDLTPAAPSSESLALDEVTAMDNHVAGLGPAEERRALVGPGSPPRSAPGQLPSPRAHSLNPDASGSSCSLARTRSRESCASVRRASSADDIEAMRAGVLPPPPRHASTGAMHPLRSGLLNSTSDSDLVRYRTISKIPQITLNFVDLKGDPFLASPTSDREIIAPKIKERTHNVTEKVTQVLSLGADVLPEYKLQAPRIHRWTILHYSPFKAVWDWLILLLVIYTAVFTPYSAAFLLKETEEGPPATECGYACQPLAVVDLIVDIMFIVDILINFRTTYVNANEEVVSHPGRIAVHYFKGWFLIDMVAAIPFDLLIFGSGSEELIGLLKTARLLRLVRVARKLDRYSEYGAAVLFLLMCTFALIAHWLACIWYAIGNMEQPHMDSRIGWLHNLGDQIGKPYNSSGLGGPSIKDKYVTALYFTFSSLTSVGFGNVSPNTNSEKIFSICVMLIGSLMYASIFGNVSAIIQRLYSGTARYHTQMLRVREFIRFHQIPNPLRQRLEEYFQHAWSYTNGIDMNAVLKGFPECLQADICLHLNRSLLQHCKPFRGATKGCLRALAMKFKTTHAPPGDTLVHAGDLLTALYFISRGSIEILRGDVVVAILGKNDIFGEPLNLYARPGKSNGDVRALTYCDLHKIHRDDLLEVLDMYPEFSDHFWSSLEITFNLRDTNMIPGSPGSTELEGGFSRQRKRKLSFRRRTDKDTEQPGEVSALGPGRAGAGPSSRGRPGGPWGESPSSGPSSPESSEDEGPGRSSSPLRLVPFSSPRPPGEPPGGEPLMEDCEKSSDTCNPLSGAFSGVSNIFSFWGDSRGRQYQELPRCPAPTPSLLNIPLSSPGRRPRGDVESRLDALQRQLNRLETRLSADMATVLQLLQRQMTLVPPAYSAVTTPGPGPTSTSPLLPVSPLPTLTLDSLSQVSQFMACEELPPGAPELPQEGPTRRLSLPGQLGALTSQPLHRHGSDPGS
Chain of Cytochrome P450 2C9 (Homo sapiens) (P11712 whole entry, looked up): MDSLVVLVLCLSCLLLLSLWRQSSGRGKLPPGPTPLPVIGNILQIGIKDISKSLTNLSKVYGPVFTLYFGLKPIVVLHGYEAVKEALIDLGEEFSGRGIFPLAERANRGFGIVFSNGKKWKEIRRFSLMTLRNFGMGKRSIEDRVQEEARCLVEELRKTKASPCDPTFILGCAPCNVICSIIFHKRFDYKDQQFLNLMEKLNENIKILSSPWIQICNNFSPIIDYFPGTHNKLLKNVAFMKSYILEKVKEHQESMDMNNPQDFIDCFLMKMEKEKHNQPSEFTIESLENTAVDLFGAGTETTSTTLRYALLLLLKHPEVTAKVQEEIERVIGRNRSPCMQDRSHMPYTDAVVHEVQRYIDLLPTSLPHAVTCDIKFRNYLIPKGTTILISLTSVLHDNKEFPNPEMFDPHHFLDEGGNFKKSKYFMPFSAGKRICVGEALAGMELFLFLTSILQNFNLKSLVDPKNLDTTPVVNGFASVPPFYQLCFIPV
Chain of Nuclear receptor subfamily 1 group I member 2 (Rattus norvegicus) (Q9R1A7 whole entry, looked up): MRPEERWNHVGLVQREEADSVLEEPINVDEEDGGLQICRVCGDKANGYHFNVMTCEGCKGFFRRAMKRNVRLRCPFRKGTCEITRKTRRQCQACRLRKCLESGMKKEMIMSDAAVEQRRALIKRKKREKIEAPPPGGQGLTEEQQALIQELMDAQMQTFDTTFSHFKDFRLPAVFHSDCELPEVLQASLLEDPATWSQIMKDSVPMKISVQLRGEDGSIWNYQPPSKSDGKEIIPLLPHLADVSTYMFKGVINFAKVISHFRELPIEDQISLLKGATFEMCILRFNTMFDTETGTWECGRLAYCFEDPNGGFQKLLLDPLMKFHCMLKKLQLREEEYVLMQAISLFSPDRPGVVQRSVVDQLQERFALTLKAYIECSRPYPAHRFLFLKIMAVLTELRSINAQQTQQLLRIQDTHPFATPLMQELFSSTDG
Chain of Nuclear receptor subfamily 1 group I member 2 (Homo sapiens) (O75469 whole entry, looked up): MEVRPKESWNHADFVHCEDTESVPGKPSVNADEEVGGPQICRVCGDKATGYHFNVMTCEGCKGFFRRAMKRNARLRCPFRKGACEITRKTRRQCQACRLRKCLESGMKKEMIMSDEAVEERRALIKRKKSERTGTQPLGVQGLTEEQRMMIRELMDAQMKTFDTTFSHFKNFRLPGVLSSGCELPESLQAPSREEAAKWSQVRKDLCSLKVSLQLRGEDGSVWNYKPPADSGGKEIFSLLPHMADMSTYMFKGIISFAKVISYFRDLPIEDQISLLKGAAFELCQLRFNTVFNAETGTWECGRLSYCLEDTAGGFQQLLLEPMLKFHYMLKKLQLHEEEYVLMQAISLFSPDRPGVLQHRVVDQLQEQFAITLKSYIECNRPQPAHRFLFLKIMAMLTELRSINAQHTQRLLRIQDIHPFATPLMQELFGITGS
Chain of Cytochrome P450 2D6 (Homo sapiens) (P10635 whole entry, looked up): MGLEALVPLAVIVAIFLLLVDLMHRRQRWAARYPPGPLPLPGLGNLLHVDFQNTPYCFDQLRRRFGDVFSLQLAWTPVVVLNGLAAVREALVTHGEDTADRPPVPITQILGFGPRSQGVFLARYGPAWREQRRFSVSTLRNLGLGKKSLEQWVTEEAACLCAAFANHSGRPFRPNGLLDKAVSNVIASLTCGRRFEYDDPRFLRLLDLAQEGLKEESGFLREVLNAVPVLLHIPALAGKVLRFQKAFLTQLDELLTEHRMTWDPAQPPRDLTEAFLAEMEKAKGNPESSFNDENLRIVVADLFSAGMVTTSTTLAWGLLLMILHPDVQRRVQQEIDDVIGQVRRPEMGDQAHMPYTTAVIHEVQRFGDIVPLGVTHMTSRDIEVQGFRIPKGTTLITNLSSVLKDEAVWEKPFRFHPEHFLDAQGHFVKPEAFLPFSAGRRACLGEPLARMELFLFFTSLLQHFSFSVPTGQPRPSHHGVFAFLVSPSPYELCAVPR
Chain of Cytochrome P450 1A2 (Homo sapiens) (P05177 whole entry, looked up): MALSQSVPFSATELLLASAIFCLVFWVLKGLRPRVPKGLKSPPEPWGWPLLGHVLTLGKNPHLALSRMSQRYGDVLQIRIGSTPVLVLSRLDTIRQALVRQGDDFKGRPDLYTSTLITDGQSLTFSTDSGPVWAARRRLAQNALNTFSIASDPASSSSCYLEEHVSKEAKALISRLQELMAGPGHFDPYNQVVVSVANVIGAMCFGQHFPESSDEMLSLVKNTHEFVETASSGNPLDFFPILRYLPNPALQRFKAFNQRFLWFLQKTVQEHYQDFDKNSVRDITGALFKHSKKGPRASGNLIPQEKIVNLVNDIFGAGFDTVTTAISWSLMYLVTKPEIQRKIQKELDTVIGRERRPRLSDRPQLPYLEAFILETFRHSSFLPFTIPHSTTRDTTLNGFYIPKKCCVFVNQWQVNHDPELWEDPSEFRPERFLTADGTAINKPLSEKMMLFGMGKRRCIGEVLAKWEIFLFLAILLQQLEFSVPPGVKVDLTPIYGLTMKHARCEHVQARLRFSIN

Compound	Potency [1]	Potency [2]	outcome [3]	Potency [4]	Potency [5]	Potency [6]	Potency [7]	Potency [8]	Potency [9]	Potency [10]	Potency [11]	Potency [12]	max activation [13] [%]	Potency [14]	Potency [15]
O=C(CCNNC(=O)c1ccncc1)NCc1ccccc1	inactive	inactive	inactive	inactive	15.5 µM (active)	11 µM (active)	4.9 µM (active)	–	–	–	–	–	–	–	–
CC(N)C(=O)OC(C)(C)Cc1ccc(Cl)cc1 (centres undefined)	–	inactive	inactive	inactive	7.76 µM (active)	1.55 µM (active)	–	inactive	inactive	1.38 µM (active)	inactive	–	–	–	–
CCCCN	inactive	inactive	inactive	inactive	–	–	–	–	inactive	inactive	inactive	inactive	–	–	–
CC(COC(C)(C)C)OCCCO (centres undefined)	inactive	inactive	inactive	inactive	63.3 µM (active)	–	inactive	–	inactive	inactive	inactive	inactive	–	–	–
CCn1ccc(NS(=O)(=O)c2ccc(N)cc2)nc1=O	inactive	inactive	inactive	–	inactive	inactive	–	–	inactive	inactive	–	–	–	–	–
CC(C)N(c1ccccc1)C(C)C	–	inactive	inactive	inactive	inactive	inactive	inactive	inactive	inactive	inactive	inactive	inactive	–	–	–
O=C(O)Cc1ccc(Cl)cc1Cl	inactive	inactive	inactive	inactive	31.7 µM (active)	inactive	inactive	–	–	inactive	–	–	–	–	–
CC[C@H](C)C(=O)O[C@H]1C[C@H](O)C=C2C=C[C@H](C)[C@H](CC[C@@H](O)C[C@@H](O)CC(=O)O)[C@H]21	–	inactive	inactive	inactive	inactive	inactive	–	inactive	inactive	–	inactive	inactive	-0.271	inactive	inactive
CN(C)CCOCCO	inactive	inactive	inactive	inactive	inactive	inactive	inactive	–	–	inactive	inactive	inactive	–	–	–
NCCN1CCOCC1	inactive	inactive	inactive	inactive	–	–	–	–	–	–	inactive	–	–	–	–
N#Cc1ccc(C(=O)O)cc1	–	inactive	inactive	inactive	28.3 µM (active)	–	–	inactive	inactive	–	–	–	–	–	–
CCc1ccc(C=O)cc1	inactive	inactive	inactive	inactive	inactive	inactive	–	–	–	–	inactive	inactive	–	–	–
Cc1cccc2nccnc12	inactive	inactive	inactive	inactive	–	inactive	–	–	inactive	inactive	inactive	–	–	–	–
O=S(=O)(O)c1cc(O)c2ccc(Nc3ccccc3)cc2c1	inactive	inactive	inactive	–	–	71 µM (active)	39.9 µM (active)	–	inactive	inactive	inactive	inactive	–	–	–
NCCS	–	inactive	inactive	inactive	inactive	inactive	–	inactive	inactive	inactive	inactive	inactive	-0.0213	inactive	inactive
CC(C)C[C@H](NC(=O)CNC(=O)[C@H](Cc1ccc(O)cc1)NC(=O)[C@H](CO)NC(=O)[C@H](Cc1c[nH]c2ccccc12)NC(=O)[C@H](Cc1cnc[nH]1)NC(=O)[C@@H]1CCC(=O)N1)C(=O)N[C@@H](CCCN=C(N)N)C(=O)N1CCC[C@H]1C(=O)NCC(N)=O (stereo in doubt)	–	inactive	inactive	inactive	inactive	inactive	inactive	inactive	inactive	–	inactive	–	–	–	–
CCOc1cc([N+](=O)[O-])c(OCC)cc1N1CCOCC1	inactive	inactive	inactive	–	inactive	inactive	7.96 µM (active)	–	30.6 µM (active)	–	inactive	inactive	–	–	–

Compound	Potency [1]	Potency [2]	outcome [3]	Potency [4]	Potency [5]	Potency [6]	Potency [7]	Potency [8]	Potency [9]	Potency [10]	Potency [11]	Potency [12]	max activation [13] [%]	Potency [14]	Potency [15]
CCCCCCCCOS(=O)(=O)O	inactive	inactive	inactive	–	inactive	71 µM (active)	28.3 µM (active)	–	inactive	–	inactive	inactive	–	–	–
C=C(C)C(=O)OCc1ccccc1	inactive	inactive	inactive	inactive	inactive	–	inactive	–	inactive	–	–	inactive	–	–	–
N[C@@H](CCC(=O)Nc1ccc([N+](=O)[O-])cc1)C(=O)O	–	inactive	inactive	54.5 µM (active)	inactive	inactive	inactive	inactive	inactive	inactive	inactive	inactive	–	–	–
O=C(O)c1ccc(Cl)cc1Cl	–	inactive	inactive	inactive	inactive	inactive	inactive	inactive	inactive	inactive	inactive	inactive	–	–	–
CCCC(=O)C(C)=O	inactive	inactive	inactive	inactive	inactive	–	–	–	inactive	inactive	inactive	–	–	–	–
O=C(NCCN1CCOCC1)c1ccc(Cl)cc1	–	inactive	inactive	inactive	–	34.7 µM (active)	inactive	inactive	inactive	inactive	inactive	inactive	1.47	inactive	inactive
CC(C)C(=O)OCc1cccc(OC(=O)[C@@H]2N3C(=O)[C@@H](NC(=O)Cc4ccccc4)[C@H]3SC2(C)C)c1	–	inactive	inactive	inactive	inactive	inactive	–	inactive	inactive	inactive	–	–	–	–	–
Cc1cccc(OCC(O)CNC(C)(C)C)c1C (centres undefined)	–	inactive	inactive	inactive	13.8 µM (active)	inactive	inactive	inactive	inactive	–	inactive	inactive	–	–	–
NC(CO)C(=O)NNCc1ccc(O)c(O)c1O (centres undefined)	inactive	inactive	inactive	inactive	–	–	–	–	–	–	inactive	–	-1.3	–	inactive
O=Cc1ccc(Cl)c(Cl)c1	inactive	inactive	inactive	inactive	inactive	inactive	–	–	inactive	–	inactive	inactive	–	–	–
Cc1cccc(C)c1NC(=O)c1ccccc1C(=O)O	inactive	inactive	inactive	inactive	inactive	inactive	inactive	–	–	inactive	inactive	inactive	-1.88	inactive	inactive
CC1(CO)CN(c2ccccc2)NC1=O (centres undefined)	–	inactive	inactive	inactive	28.3 µM (active)	20 µM (active)	25.2 µM (active)	inactive	61.1 µM (active)	35.6 µM (active)	inactive	31.7 µM (active)	–	–	–
CC(CO)c1ccccc1 (centres undefined)	–	inactive	inactive	inactive	inactive	inactive	–	–	inactive	inactive	inactive	inactive	–	–	–
CCOc1cc(NC(C)=O)ccc1C(=O)OC	–	inactive	inactive	inactive	inactive	inactive	–	inactive	–	–	inactive	inactive	-4.18	inactive	inactive
CC(C)(C)OC(=O)c1ccc(O)cc1	–	inactive	inactive	inactive	–	63.3 µM (active)	–	–	27.3 µM (active)	31.7 µM (active)	inactive	inactive	–	–	–
Cc1ccccc1N=O	–	–	inactive	inactive	inactive	inactive	inactive	inactive	inactive	41 µM (active)	–	36.5 µM (active)	–	–	–
